Bioassay records as filed in PubChem BioAssay.
Shown are actives, neighbours in structure and some others; about 1% of the full set was active somewhere.
Sa RN4220 lethal = S. aureus RN4220 growth inhibition; OD600, 16 h; inhibition, % (test concentration not listed); actives 0.33% (n = 330,000); AID 1259311; in the data active = inhibition above about 85%;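 also: plate controls were untreated cells for no effect and reference antibiotic for full effect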
Mtb hypoxia inh = inhibitors of hypoxia-regulated fluorescent reporter in Mycobacterium tuberculosis; M. tuberculosis hypoxia-regulated fluorescent reporter, fluorescence; fluorescence inhibition, % (concentration not given with the values); actives 0.1% (n = 300,000); in the data active = fluorescence inhibition mostly above about 23%, no sharp cut-off; inactive = mostly below about 17%
PriA SSB inh = K. pneumoniae PriA-SSBct interaction inhibition; actives 0.6% (n = 430,000); AlphaScreen SSBct-PriA binding, biotinylated peptide; inhibition, % at 33 µM; AID 1272365; in the data active = inhibition mostly above about 37%, no sharp cut-off; inactive = mostly below about 20%;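 also: plate controls were negative control peptide for no effect and reference peptide for full effect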
Mtb bLac sens = beta-lactam sensitization of Mtb H37Rv | M. tuberculosis H37Rv growth with meropenem, percent inhibition | inhibition, % at 25 µM | actives 0.27% (n = 330,000) | AID 434955; call rule not given here;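 also: growth measured after seven days incubation then overnight dye step; 0% = bacteria only wells and 100% = bacteria with antibiotic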
Sa ugtP lethal = compounds lethal to S. aureus RN4220 ugtP deletion mutant; OD600 growth, 16 h; growth inhibition, % (concentration not given with the values); actives 0.54% (n = 330,000); AID 1259309; in the data active = growth inhibition above about 68%;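 also: plate controls were untreated wells for no effect and antibiotic for full effect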
An asterisk follows results filed as active; . = no result given.

SMILES	Sa RN4220 lethal	Mtb hypoxia inh	PriA SSB inh	Mtb bLac sens	Sa ugtP lethal
CCCCCCCCCCCCCCCC[N+](C)(C)CCl	.	.	-20	.	.
Cc1cc2ccccn2c1C(=O)c1cc([N+](=O)[O-])cc([N+](=O)[O-])c1	-2	-2	49*	-7	3
CCCCOc1ccc(C(=O)Nc2ccc3c(c2)C(=O)NCCO3)cc1	.	.	10	.	.
CC(=O)Nc1cccc(NC(=O)CSc2ccc(-c3ccccn3)nn2)c1	-5	15	13	-4	7
CCOc1ccc2nc(N=Cc3c(C)[nH]n(-c4ccc(C)cc4)c3=O)sc2c1	-4	1	-5	.	1
COc1ccccc1C(=O)Nc1ccccc1SC(=O)c1ccccc1OC	22	-3	-1	5	89*
O=C(Cc1csc(Nc2ccccc2)n1)N1CCN(c2ccccc2)CC1	.	.	-1	.	.
Clc1ccc2c(NN=Cc3cccnc3)ccnc2c1	3	-5	3	.	9
CC1(C)S[C@@H]2[C@H](NC(=O)COc3ccccc3)C(=O)N2C1C(=O)OCc1cc2ccccc2n1S(=O)(=O)c1ccccc1 (stereo not given in full)	.	.	.	-1	.
Cc1cc(C(=O)Nc2nnc(-c3ccc(Br)s3)o2)no1	.	.	-16	.	.
CCC(C)N1CCC2(CC1)N=c1c3c(O)c4c(O)c(C)c5c(c4c1=N2)C(=O)[C@@](C)(OC=C[C@H](OC)[C@@H](C)[C@@H](OC(C)=O)[C@H](C)[C@H](O)[C@H](C)[C@@H](O)[C@@H](C)C=CC=C(C)C(=O)N3)O5 (stereo not given in full)	.	.	28	.	.
O=C(NC(=S)Nc1ccc(O)cc1)C1CCCC1	2	16	-8	2	87*
CC1CN(C(=O)/C=C/c2ccc3c(c2)OCO3)CC(C)O1 (stereo not given)	0	91*	-4	-10	-1
Cn1c(O)c(C=NNC(=O)c2cc3ccccc3cc2O)c2ccccc21	31	14	3	.	93*
COc1ccc(-c2csc(NC(=O)c3ccccc3F)n2)cc1	-7	17	-7	6	15
O=[N+]([O-])c1cccc(S(=O)(=O)Nc2ccc(S(=O)(=O)Nc3nccs3)cc2)c1	6	16	-5	-9	8
CC1=C(C(=O)OCc2ccc([N+](=O)[O-])cc2)N2C(=O)C(NC(=O)Cc3ccccc3)C2SC1 (stereo not given)	2	0	-10	-2	0
CCC(CO)Oc1cc(NCc2ccccc2)c2ncn(C(C)C)c2c1 (stereo not given)	6	12	12	-6	-6
O=C(Oc1c(CN2CCOCC2)cc(Cl)c2cccnc12)c1cccc([N+](=O)[O-])c1	.	.	105*	.	.
CCC(=O)Nc1nnc(S(=O)(=O)N2c3ccccc3CC2C)s1 (stereo not given)	7	2	100*	0	0
O=C(Cn1nnc(-c2ccccc2)n1)NN=Cc1cccc([N+](=O)[O-])c1O	.	.	-5	.	.
Cc1cc(N2CCN(c3ccc(C(F)(F)F)cc3[N+](=O)[O-])CC2)c2ccccc2n1	1	2	46*	100	-8
COc1ccc(-c2ccc(N3CCN(C(=O)c4c(F)cccc4F)CC3)nn2)cc1	.	.	-9	.	.
O=C(NCCOc1cc(N2CCOCC2)ncn1)C1CCCC1	.	.	8	.	.
O=C(Nc1cccc2ncccc12)c1ccc(Cl)cc1	5	15	48*	5	-5
SMILES	Sa RN4220 lethal	Mtb hypoxia inh	PriA SSB inh	Mtb bLac sens	Sa ugtP lethal
O=C(COc1ccc2ccccc2c1)NCCOc1ccc2c(c1)OCO2	.	.	37*	.	.
O=C(/C=C/c1ccc(F)cc1)NC(=S)NNC(=O)c1cnccn1	12	-4	40*	-8	-14
CN1c2ccsc2C(=NNc2ccc(F)cc2)CS1(=O)=O	83	-3	-9	.	100*
COc1ccc(Nc2nn3c(=O)c4cc(OC)c(OC)cc4nc3s2)cc1	.	.	-3	.	.
CCOc1ccc(/C=N/N(C)c2ccccc2)cc1OC	.	.	.	92	.
Cc1cnc(C(=O)Nc2nc(-c3ccccn3)cs2)cn1	.	.	120*	.	.
O=C(Nc1ccccc1-c1csc(-c2ccccc2F)n1)C1CCOCC1	.	.	-4	.	.
C=c1nc(N)sc1=C1NNC(=NC)S1	.	.	-15	.	.
Cc1cnnn1-c1ccc(C(=O)CCl)cc1	98*	-83	6	-5	98*
O=C(NN=Cc1ccc([N+](=O)[O-])o1)c1cn(-c2ccccc2)nc1-c1ccc(Cl)cc1	99*	-11	2	.	99*
CCN(CC)Cc1ccc(O)c2ncccc12	.	.	139*	.	.
Cc1[nH]n2c(=O)cc(-c3ccc([N+](=O)[O-])cc3)nc2c1-c1ccccc1	86*	.	30	98	75
